# Measured values taken from PubChem BioAssay (EPA / NIEHS).
# More than one record can exist for a structure, and the calls need not agree. Activity calls are given as the source filed them. How the source made its calls: active means hit-call score of the fitted dose curve at least 0.9, where 1 is the maximum; inactive means score below 0.9.
# Legend:
# [1] = read-out: urokinase plasminogen activator (uPA), PLAU (gene 5328); experiment: BSK_KF3CT_uPA: BioMAP Diversity Plus: KF3CT Assay for urokinase plasminogen activator (uPA) Biomarker Activity (AID 2283075); details: primary human keratinocytes with fibroblasts; actives raise or lower the signal
# In short: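 Human keratinocyte plus foreskin fibroblast primary co-culture exposed to chemical for 24 h. uPA levels were quantified by ELISA, and activity was fitted bidirectionally against a DMSO negative-control baseline.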
# CD40, CD40 (gene 958) [2] = experiment: BSK_LPS_CD40: BioMAP Diversity Plus: LPS Assay for CD40 Biomarker Activity (AID 2283076); details: primary human HUVEC with PBMC; actives raise or lower the signal
# In short: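 ELISA readout of CD40 in HUVEC/PBMC co-culture (BSK_LPS system), 24 h post-dosing; bidirectional curve fit, DMSO baseline; parallel SRB total-protein staining for cytotoxicity.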
# [3] = read-out: E-selectin (Homo sapiens) (UniProt P16581); experiment: BSK_LPS_Eselectin: BioMAP Diversity Plus: LPS Assay for Eselectin Biomarker Activity (AID 2283077); details: primary human HUVEC with PBMC; actives raise or lower the signal
# In short: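 ELISA readout of E-selectin, 24 h post-dose, HUVEC + PBMC co-culture (LPS system). Gain or loss of signal vs DMSO baseline, bidirectional fit.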
# [4] = read-out: Interleukin-8 (IL8), CXCL8 (gene 3576); experiment: BSK_LPS_IL8: BioMAP Diversity Plus: LPS Assay for Interleukin-8 (IL8) Biomarker Activity (AID 2283078); details: primary human HUVEC with PBMC; actives raise or lower the signal
# In short: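 HUVEC + PBMC co-culture, LPS-activated; test chemicals dosed, IL-8 read by ELISA at 24 h. Bidirectional curve fit vs DMSO baseline (gain or loss of signal).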
# [5] = BSK_LPS_SRB: Viability Assessment in the BioMAP Diversity Plus: LPS Assay (AID 2283079); details: primary human HUVEC with PBMC;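 further: total protein by sulforhodamine B absorbance as a cytotoxicity measure; measured one day after compound addition; fitted in both directions against DMSO so loss or gain of signal counts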
# In short: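 HUVEC + PBMC co-culture, LPS-stimulated; compound 24 h. 10% TCA fix, 0.1% SRB stain, A560. Bidirectional fit vs DMSO.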
# [6] = read-out: Interleukin-1 alpha (IL1a), IL1A (gene 3552); experiment: BSK_LPS_IL1a: BioMAP Diversity Plus: LPS Assay for Interleukin-1 alpha (IL1a) Biomarker Activity (AID 2283080); details: primary human HUVEC with PBMC; actives raise or lower the signal
# In short: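 HUVEC/PBMC co-culture, LPS system; 24 h after dosing; IL-1a by ELISA; gain or loss of signal fitted bidirectionally vs DMSO baseline.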
# [7] = read-out: Monocyte Chemoattractant Protein-1 (MCP1), CCL2 (gene 6347); experiment: BSK_LPS_MCP1: BioMAP Diversity Plus: LPS Assay for Monocyte Chemoattractant Protein-1 (MCP1) Biomarker Activity (AID 2283081); details: primary human HUVEC with PBMC; actives raise or lower the signal
# In short: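 ELISA read-out of MCP-1 after 24 h chemical dosing of a human umbilical vein endothelial cell/peripheral blood mononuclear cell co-culture stimulated with LPS. Gain or loss of signal fitted relative to DMSO controls.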
# [8] = BSK_LPS_PGE2: BioMAP Diversity Plus: LPS Assay for Prostaglandin E2 (PGE2) Biomarker Activity (AID 2283082); details: primary human HUVEC with PBMC; actives raise or lower the signal
# In short: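 HUVEC plus human PBMC co-culture stimulated with LPS; secreted PGE2 quantified by ELISA 24 h after chemical dosing. Activity fitted bidirectionally against DMSO baseline; parallel SRB staining (0.1% SRB after 10% TCA fixation, 560 nm) flags overt cytotoxicity.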
# [9] = read-out: Macrophage colony-stimulating factor (MCSF), CSF1 (gene 1435); experiment: BSK_LPS_MCSF: BioMAP Diversity Plus: LPS Assay for Macrophage colony-stimulating factor (MCSF) Biomarker Activity (AID 2283083); details: primary human HUVEC with PBMC; actives raise or lower the signal
# In short: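 HUVEC + PBMC co-culture (human primary), 24 h post-dose; M-CSF by ELISA; gain/loss of signal fitted bidirectionally vs DMSO baseline.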
# [10] = read-out: Tissue Factor, F3 (gene 2152); experiment: BSK_LPS_TissueFactor: BioMAP Diversity Plus: LPS Assay for Tissue Factor Biomarker Activity (AID 2283084); details: primary human HUVEC with PBMC; actives raise or lower the signal
# In short: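 HUVEC/PBMC co-culture, LPS-activated; CD142 ELISA read 24 h post-dose; bidirectional curve fit vs DMSO negative control.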
# [11] = read-out: Tumor necrosis factor (Homo sapiens) (UniProt P01375); experiment: BSK_LPS_TNFa: BioMAP Diversity Plus: LPS Assay for Tumour Necrosis Factor alpha (TNFa) Biomarker Activity (AID 2283085); details: primary human HUVEC with PBMC; actives raise or lower the signal
# In short: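 Human umbilical vein endothelial cells co-cultured with PBMC and stimulated with LPS. TNFa was measured by ELISA 24 h after chemical dosing, fitted bidirectionally relative to DMSO.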
# [12] = read-out: Vascular cell adhesion molecule 1 (VCAM1), VCAM1 (gene 7412); experiment: BSK_LPS_VCAM1: BioMAP Diversity Plus: LPS Assay for Vascular cell adhesion molecule 1 (VCAM1) Biomarker Activity (AID 2283086); details: primary human HUVEC with PBMC; actives raise or lower the signal
# In short: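 Human umbilical vein endothelial cells co-cultured with PBMC and stimulated with LPS; VCAM-1 measured by ELISA 24 h after dosing. Bidirectional curve fitting against DMSO baseline; cytotoxicity tracked in parallel by SRB total-protein staining.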
# CD38, CD38 (gene 952) = experiment: BSK_SAg_CD38: BioMAP Diversity Plus: SAg Assay for CD38 Biomarker Activity (AID 2283087); details: primary human HUVEC with PBMC; actives raise or lower the signal
# In short: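 Human HUVEC plus PBMC co-culture stimulated with superantigen; CD38 measured by ELISA 24 h after chemical dosing. Fluorescence read-out, bidirectional fit against DMSO; cytotoxicity tracked in parallel by SRB and Alamar Blue.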
# CD40, CD40 (gene 958) [13] = experiment: BSK_SAg_CD40: BioMAP Diversity Plus: SAg Assay for CD40 Biomarker Activity (AID 2283088); details: primary human HUVEC with PBMC; actives raise or lower the signal
# In short: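 HUVEC/PBMC co-culture, 24 h post-dose; CD40 by ELISA, fluorescence intensity; bidirectional fit vs DMSO negative control.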
# CD69, CD69 (gene 969) = experiment: BSK_SAg_CD69: BioMAP Diversity Plus: SAg Assay for CD69 Biomarker Activity (AID 2283089); details: primary human HUVEC with PBMC; actives raise or lower the signal
# In short: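 Values derive from bidirectional fitting relative to DMSO vehicle. Cells: umbilical vein endothelium plus peripheral blood mononuclear cells, treated 24 h before fluorescent ELISA for CD69.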
# [14] = read-out: Monocyte Chemoattractant Protein-1 (MCP1), CCL2 (gene 6347); experiment: BSK_SAg_MCP1: BioMAP Diversity Plus: SAg Assay for Monocyte Chemoattractant Protein-1 (MCP1) Biomarker Activity (AID 2283090); details: primary human HUVEC with PBMC; actives raise or lower the signal
# In short: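 MCP-1 levels in the endothelial–PBMC SAg co-culture were quantified by ELISA at 24 h post-dosing; both increases and decreases versus DMSO scored. Cytotoxicity monitored by SRB total protein in parallel cultures.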
# [15] = read-out: E-selectin (Homo sapiens) (UniProt P16581); experiment: BSK_SAg_Eselectin: BioMAP Diversity Plus: SAg Assay for Eselectin Biomarker Activity (AID 2283091); details: primary human HUVEC with PBMC; actives raise or lower the signal
# In short: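 E-selectin ELISA readout at 24 h post-dosing in human umbilical vein endothelial cell/PBMC co-culture; gain or loss of signal fitted relative to DMSO baseline.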
# [16] = read-out: Monokine induced gamma interferon (MIG), CXCL9 (gene 4283); experiment: BSK_SAg_MIG: BioMAP Diversity Plus: SAg Assay for Monokine induced gamma interferon (MIG) Biomarker Activity (AID 2283092); details: primary human HUVEC with PBMC; actives raise or lower the signal
# In short: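 Values reflect bidirectional fitting of ELISA-measured MIG against DMSO vehicle, taken 24 h after dosing of a co-culture of human umbilical vein endothelial cells and peripheral blood mononuclear cells.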
# [17] = BSK_SAg_PBMCCytotoxicity: PBMC Cytotoxicity Assessment in the BioMAP Diversity Plus: SAg Assay (AID 2283093); details: primary human HUVEC with PBMC;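 further: PBMC viability measured as Alamar Blue reduction fluorescence at 546/580 nm; fitted both ways against DMSO so a hit may be loss or gain of signal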;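 on AC50: PBMC superantigen activated with SEB plus TSST-1 one hour after compound addition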
# In short: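 Human umbilical vein endothelial cells co-cultured with PBMC; PBMC (75,000/well) pre-treated with compound 1 h, then activated with SEB and TSST-1 (20 ng/mL final each) for 90 h. Alamar Blue added 6 h, fluorescence 546/580 nm; bidirectional fit versus DMSO.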
# [18] = read-out: Interleukin-8 (IL8), CXCL8 (gene 3576); experiment: BSK_SAg_IL8: BioMAP Diversity Plus: SAg Assay for Interleukin-8 (IL8) Biomarker Activity (AID 2283094); details: primary human HUVEC with PBMC; actives raise or lower the signal
# In short: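 Human umbilical vein endothelial cells co-cultured with PBMC, stimulated with superantigen; IL-8 measured by ELISA 24 h after chemical dosing. Bidirectional fitting versus DMSO; SRB staining in parallel cultures tracks cytotoxicity.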
# E-selectin (Homo sapiens), sequence (P16581 whole entry, looked up): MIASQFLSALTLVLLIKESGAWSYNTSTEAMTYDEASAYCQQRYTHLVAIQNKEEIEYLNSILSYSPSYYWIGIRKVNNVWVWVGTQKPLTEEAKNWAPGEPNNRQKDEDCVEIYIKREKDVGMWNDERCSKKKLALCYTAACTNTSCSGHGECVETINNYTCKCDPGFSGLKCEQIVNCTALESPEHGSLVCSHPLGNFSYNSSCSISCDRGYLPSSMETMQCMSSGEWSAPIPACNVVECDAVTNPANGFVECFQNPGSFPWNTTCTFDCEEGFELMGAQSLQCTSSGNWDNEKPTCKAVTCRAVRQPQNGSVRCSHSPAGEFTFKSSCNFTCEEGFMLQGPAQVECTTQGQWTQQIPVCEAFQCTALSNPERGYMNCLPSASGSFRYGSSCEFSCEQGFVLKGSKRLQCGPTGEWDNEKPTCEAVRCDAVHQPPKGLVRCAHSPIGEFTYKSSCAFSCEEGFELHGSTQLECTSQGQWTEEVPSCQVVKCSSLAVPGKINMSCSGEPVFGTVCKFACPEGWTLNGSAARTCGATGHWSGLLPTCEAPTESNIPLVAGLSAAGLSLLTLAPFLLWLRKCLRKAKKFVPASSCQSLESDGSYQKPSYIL
# Tumor necrosis factor (Homo sapiens), sequence (P01375 whole entry, looked up): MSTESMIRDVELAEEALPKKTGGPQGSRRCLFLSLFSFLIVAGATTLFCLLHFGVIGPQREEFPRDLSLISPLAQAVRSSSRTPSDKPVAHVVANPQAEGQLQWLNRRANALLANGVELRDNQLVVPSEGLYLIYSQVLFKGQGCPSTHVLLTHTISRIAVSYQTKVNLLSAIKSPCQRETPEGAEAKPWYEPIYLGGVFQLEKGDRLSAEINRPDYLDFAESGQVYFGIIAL
compound,measurement,setting,value
C=CC(Cl)CCl (stereo unspecified),AC50,[1],0.0169 µM (active)
same,outcome,"CD40, CD40 (gene 958) [2]",inactive
same,outcome,[3],inactive
same,outcome,[4],inactive
same,outcome,[5],inactive
same,outcome,[6],inactive
same,outcome,[7],inactive
same,outcome,[8],inactive
same,outcome,[9],inactive
same,outcome,[10],inactive
same,outcome,[11],inactive
same,outcome,[12],inactive
same,outcome,"CD38, CD38 (gene 952)",inactive
same,AC50,"CD40, CD40 (gene 958) [13]",0.478 µM (active)
same,outcome,"CD69, CD69 (gene 969)",inactive
same,outcome,[14],inactive
same,outcome,[15],inactive
same,outcome,[16],inactive
same,outcome,[17],inactive
same,outcome,[18],inactive
O=C(Cc1ccccc1)OCCc1ccccc1,outcome,[1],inactive
same,outcome,"CD40, CD40 (gene 958) [2]",inactive
same,outcome,[3],inactive
same,outcome,[4],inactive
same,outcome,[5],inactive
same,AC50,[6],3.97 µM (active)
same,outcome,[6],inactive
same,outcome,[7],inactive
same,outcome,[8],inactive
same,outcome,[9],inactive
same,outcome,[10],inactive
same,outcome,[11],inactive
same,outcome,[12],inactive
same,outcome,"CD38, CD38 (gene 952)",inactive
same,outcome,"CD40, CD40 (gene 958) [13]",inactive
same,outcome,"CD69, CD69 (gene 969)",inactive
same,outcome,[14],inactive
same,outcome,[15],inactive
same,outcome,[16],inactive
same,outcome,[17],inactive
same,outcome,[18],inactive
c1ccc2sc(SNC3CCCCC3)nc2c1,outcome,[1],inactive
same,outcome,"CD40, CD40 (gene 958) [2]",inactive
same,outcome,[3],inactive
same,outcome,[4],inactive
same,outcome,[5],inactive
same,AC50,[6],30.2 µM (active)
same,outcome,[7],inactive
same,outcome,[8],inactive
same,outcome,[9],inactive
same,AC50,[10],0.676 µM (active)
same,AC50,[11],30.5 µM (active)
same,outcome,[12],inactive
same,outcome,"CD38, CD38 (gene 952)",inactive
same,outcome,"CD40, CD40 (gene 958) [13]",inactive
same,outcome,"CD69, CD69 (gene 969)",inactive
same,outcome,[14],inactive
same,outcome,[15],inactive
same,outcome,[16],inactive
same,AC50,[17],27 µM (active)
same,outcome,[18],inactive
O=C(CCl)NCO,outcome,[1],inactive
same,outcome,"CD40, CD40 (gene 958) [2]",inactive
same,outcome,[3],inactive
same,AC50,[4],0.0625 µM (active)
same,outcome,[5],inactive
same,outcome,[6],inactive
same,outcome,[7],inactive
same,outcome,[8],inactive
same,outcome,[9],inactive
same,outcome,[10],inactive
same,outcome,[11],inactive
same,outcome,[12],inactive
same,outcome,"CD38, CD38 (gene 952)",inactive
same,outcome,"CD40, CD40 (gene 958) [13]",inactive
same,outcome,"CD69, CD69 (gene 969)",inactive
same,outcome,[14],inactive
same,outcome,[15],inactive
same,outcome,[16],inactive
same,outcome,[17],inactive
same,outcome,[18],inactive
NC(=O)CCl,outcome,[1],inactive
same,outcome,"CD40, CD40 (gene 958) [2]",inactive
same,outcome,[3],inactive
same,outcome,[4],inactive
same,outcome,[5],inactive
same,outcome,[6],inactive
same,outcome,[7],inactive
same,outcome,[8],inactive
same,outcome,[9],inactive
same,outcome,[10],inactive
same,outcome,[11],inactive
same,outcome,[12],inactive
same,outcome,"CD38, CD38 (gene 952)",inactive
same,outcome,"CD40, CD40 (gene 958) [13]",inactive
same,outcome,"CD69, CD69 (gene 969)",inactive
same,outcome,[14],inactive
same,outcome,[15],inactive
same,outcome,[16],inactive
same,outcome,[17],inactive
same,outcome,[18],inactive
O=[N+]([O-])c1ccc(Nc2ccccc2)cc1,outcome,[1],inactive
same,outcome,"CD40, CD40 (gene 958) [2]",inactive
same,outcome,[3],inactive
same,outcome,[4],inactive
same,outcome,[5],inactive
same,outcome,[6],inactive
same,outcome,[7],inactive
same,outcome,[8],inactive
same,outcome,[9],inactive
same,outcome,[10],inactive
same,AC50,[11],32.5 µM (active)
same,outcome,[12],inactive
same,outcome,"CD38, CD38 (gene 952)",inactive
same,outcome,"CD40, CD40 (gene 958) [13]",inactive
same,outcome,"CD69, CD69 (gene 969)",inactive
same,outcome,[14],inactive
same,outcome,[15],inactive
same,outcome,[16],inactive
same,outcome,[17],inactive
same,outcome,[18],inactive
